Results reported in PMC5540273 (PLoS ONE, 2017).

How the values were obtained:
Conditions in all cases: concentration: 1 μM, replicates: in singlicate; n = 1
TLK1 = tested on: TLK1
TLK2 = tested on: TLK2
TNIK = tested on: TNIK
TNK1 = tested on: TNK1
TNK2 = tested on: TNK2
TNNI3K = tested on: TNNI3K
TRKA = tested on: T1, TRKA
T1 construct: gene NTRK1

TRKB = tested on: TRKB
TRKC = tested on: T2, TRKC
T2 construct: gene NTRK3

TRPM6 = tested on: TRPM6
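Note: KINOMEscan kinase panel screen.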

SMILES | %Inh (TLK1) | %Inh (TLK2) | %Inh (TNIK) | %Inh (TNK1) | %Inh (TNK2) | %Inh (TNNI3K) | %Inh (TRKA) | %Inh (TRKB) | %Inh (TRKC) | %Inh (TRPM6)
CC(=O)c1c(C)c2cnc(Nc3ccc(N4CCNCC4)cn3)nc2n(C2CCCC2)c1=O | 0% | 0% | 0% | 0% | 7% | 0% | 0% | 0% | 0% | 0%
COc1ccc(Nc2nccc(N3CCC(NC(=O)C(C)c4ccc(Cl)cc4)CC3)n2)cc1 (centres unmarked) [GSK1379812] | 7% | 0% | 0% | 0% | 8% | 2% | 49% | 0% | 0% | 0%
CCc1ccc(-c2ccc3c(c2)-c2n[nH]cc2S(=O)(=O)N3C)cc1 | 28% | 0% | 9% | 34% | 0% | 0% | 0% | 0% | 0% | 0%
CC(=O)c1c(C)c2cnc(Nc3ccn(C)n3)nc2n(C2CCCC2)c1=O | 1% | 0% | 0% | 54% | 24% | 16% | 29% | 0% | 0% | 0%
c1ccc(-c2ccnc3[nH]ccc23)cc1 [SB-693578] | 7% | 0% | 8% | 0% | 9% | 11% | 22% | 67% | 37% | 0%
